p53 reactivation: restores transcriptional activity of mutant p53; Potency, µM (highest dose often 92.2 µM), most hits filed as activators; H1299 p53-A138V BP100-luciferase reporter, luminescence, 24 h; AID 504706; actives 0.063% (n = 320,000); further: nearly all actives have a fitted effect of over 45% in size
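p53-null H1299 cells stably carrying temperature-sensitive p53-A138V and a BP100-luciferase reporter were pinned with compounds (4-point, 1:5 series) and held 24 hrs at 37 deg C. Luminescence was read 10 min after detection reagent.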
BRCA1 expr up: increases BRCA1 expression; MCF7-BRCA1-FFLuc reporter, luminescence, 48 h; response scale: scaled: vehicle 0%, 10 µM genistein 100%; Potency, µM (highest dose often 46.1 µM), most hits filed as activators; actives 1.1% (n = 380,000); AID 624202; further: nearly all actives have a fitted effect of over 80% in size
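Luminescence from a BRCA1-driven firefly luciferase in MCF7 cells was read after 48 h compound exposure at 37 C. Data normalized against DMSO and a 10microM genistein activation control, then curve-fitted across the titration.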
Giardia killer: kills Giardia lamblia; Giardia lamblia trophozoite viability; activity change, % at 7.66 µM, hits read low; actives 0.15% (n = 340,000); in the data active means activity change below about -80%; inconclusive means between about -30% and that limit;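 further: parasites exposed to compound for two days anaerobically before the ATP read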
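Trophozoites 100 cells/well + cpd; 48 hrs, 37 deg C, anaerobic. ATPLite 1-Step added, 15-30 min RT, luminescence read (ATP-based viability).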
ELG1 DNA repair: blocks ELG1-dependent DNA repair in HEK293T cells. Potency, µM (highest dose often 46.1 µM), actives largely listed as inhibitors. AID 504467. HEK293T ELG1-luciferase reporter, luminescence, 16 h; DNA damage induced by 5-fluorouridine. actives 2.3% (n = 330,000); further: nearly all actives have a fitted effect of over 55% in size
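DMSO vehicle served as the neutral condition. Each well held 2,000 cells given 5-fluorouridine plus compound; after 16 hr at 37 °C/5% CO2, ONE-Glo was added and luciferase measured 30 min later.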
RORg inh: inhibitors of mouse ROR gamma transcriptional activity | actives 5.4% (n = 310,000) | Potency, µM (top dose mostly 53.6 µM), usual class: inhibitors | AID 2551 | P51450 | Drosophila S2 Gal4-RORgamma UAS-luciferase reporter, 20 h; further: nearly all actives have a fitted effect of over 60% in size
Target sequence (P51450 whole entry, looked up, the tested form may be a part): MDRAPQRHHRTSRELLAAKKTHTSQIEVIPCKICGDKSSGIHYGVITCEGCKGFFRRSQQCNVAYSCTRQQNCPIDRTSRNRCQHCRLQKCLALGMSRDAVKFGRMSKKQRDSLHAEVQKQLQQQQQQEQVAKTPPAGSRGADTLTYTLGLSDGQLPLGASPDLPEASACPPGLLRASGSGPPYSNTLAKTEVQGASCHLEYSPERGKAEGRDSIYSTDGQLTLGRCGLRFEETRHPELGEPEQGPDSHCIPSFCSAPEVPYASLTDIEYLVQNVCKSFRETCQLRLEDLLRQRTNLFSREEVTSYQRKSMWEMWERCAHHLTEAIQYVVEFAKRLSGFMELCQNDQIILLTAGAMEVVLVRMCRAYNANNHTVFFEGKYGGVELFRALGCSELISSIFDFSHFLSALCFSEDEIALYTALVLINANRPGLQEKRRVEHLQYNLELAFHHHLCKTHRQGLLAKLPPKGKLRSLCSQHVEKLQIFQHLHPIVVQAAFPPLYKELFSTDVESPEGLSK
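In this cell-based reporter format, copper sulfate (700 uM final) drives Gal4–ROR gamma fusion expression from a metallothionein promoter in Drosophila Schneider cells; compounds preincubated 1 hr, reporter read after 20 hr at ambient temperature.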
VP16 counter: inhibits Gal4-VP16 luciferase reporter, ROR gamma counter-screen; Drosophila S2 Gal4-VP16 UAS-luciferase, luminescence, 20 h; Potency, µM (top dose mostly 53.6 µM), most hits filed as inhibitors; actives 3.5% (n = 310,000);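 further: Gal4-VP16 expression switched on by copper sulfate through the metallothionein promoter; nearly all actives have a fitted effect of over 50% in size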
Hits are given with their value; 0 = inactive; ? = inconclusive; - = not tested or not shown; ! = not active in a repeat; [ ] = dose if it differs, or a comment. The list is not random: actives were taken first. Their share in the collection is about 7.6%. Unless noted, the call rests on the fitted dose curve; in most records, active means well fitted curve in the direction sought with a large enough effect; inconclusive means small, poorly fitted or top-dose-only effect, or another doubt; inactive means no such curve, though single readings can be large; an effect the other way counts as inactive or inconclusive.

SMILES	p53 reactivation	BRCA1 expr up	Giardia killer	ELG1 DNA repair	RORg inh	VP16 counter
O=C(Nc1nnc(-c2ccncc2)o1)c1ccc(Br)s1	0	0	0	8.2µM	0.89µM	1.1µM
COc1ccc2cc(/C=C/C(=O)c3ccco3)c(Cl)nc2c1	0	-	-	?	?	?
CCCCn1c(CCn2nc(C)c(Br)c2C)n[nH]c1=S	0	0	0	0	11.2µM	?
C=CCN(c1ccccc1OC)S(=O)(=O)c1ccc(Cl)c(C(=O)Nc2ccc(N3CCOCC3)cc2)c1	0	0	0	7.3µM	0	0
O=C(CC(=O)c1c(F)cccc1Cl)c1ccccc1O	?	0	0	?	20µM	11.2µM
CC(C)c1nc(NCCO)c(C#N)c2c1CCCC2	0	0	0	?	0	?
COc1cc2c(cc1NC(=O)COC(=O)[C@@H](NC(=O)c1ccccc1F)C(C)C)oc1ccccc12	?	0	0	0	10µM	11µM
CC(C)(CSc1ncccn1)NS(=O)(=O)c1ccccc1	0	0	0	0	0	0
Cn1c(-c2csc(-c3cccc(C(F)(F)F)c3)n2)n[nH]c1=S	0	0	0	0	4.5µM	0
Cc1cccc(NC(=O)C(=O)NCCc2c[nH]c3ccccc23)c1C	0	0	0	0	0	0
COC(=O)C1=C(CS(=O)(=O)c2ccc(Cl)cc2)NC(=O)NC1c1ccc(O)cc1 (configuration not stated)	0	0	0	0	0	0
O=C(NN=C1CCN(Cc2ccccc2)CC1)c1cccc(S(=O)(=O)Nc2ccccc2Cl)c1	0	0	0	0	?	?
O=C(CNc1cccc([N+](=O)[O-])c1)N/N=C/c1ccc(F)cc1	0	0	0	0	?	0
CCN1C(C)=C(C(=O)OC)C(c2ccccc2)N2C(=O)[C@](O)(C(=O)OC)C(c3ccccc3)C(C(=O)c3ccccc3)=C12 (some centres not stated)	-	-	-	-	0[10 µM]	0[10 µM]
O=C(COC(=O)c1ccc(O)cc1)Nc1ccc2c(c1)OCCO2	?	?	0	?	-	-
Cc1ccc(NC(=O)CSc2nn(-c3ccccc3)c(=S)s2)cc1S(=O)(=O)N(C)C	0	0	0	23µM	?	14µM
C(=C\c1ccc2ccccc2n1)/c1ccccc1	0	?	0	?	0	0
Cc1ccccc1-c1nc(Nc2ccncc2)c2ccccc2n1	-	-	-	-	7.1µM	0
Cc1ccccc1NC(=O)CN1C(=S)NC(C)(C)CC1C (configuration not stated)	0	0	0	0	?	?
O=C(N/N=C/c1ccc([N+](=O)[O-])o1)c1cc2c(ccc3ccccc32)o1	0	0	?	0	0	?
CC(=O)OCCNc1cc(SCc2ccco2)c2nonc2c1[N+](=O)[O-]	0	0	0	0	11µM	?
Cc1ccc(C)c(-c2csc(N/N=C/c3ccco3)n2)c1	0	0	0	0	15.8µM	0
CCCN(CCC)S(=O)(=O)c1ccc(NC(=O)c2cc(C(=O)OC)cc([N+](=O)[O-])c2)cc1	0	0	0	0	0	0
Cc1cc([N+](=O)[O-])ccc1NC(=O)c1ccco1	0	0	0	0	0	0
Cn1c(NC(=O)CCC2CCCCC2)cc(=O)n(C)c1=O	?	2.2µM	?	?	0	?
SMILES	p53 reactivation	BRCA1 expr up	Giardia killer	ELG1 DNA repair	RORg inh	VP16 counter
COc1ccc(-c2cn3ccccc3n2)cc1[N+](=O)[O-]	0	?	?	?	?	0
COc1ccc(C(=O)Cc2cc(OC)c(OC)cc2[N+](=O)[O-])cc1	0	11.2µM	0	?	0	0
CCCCOc1ccc(NC(=O)c2cc(F)c(F)cc2Cl)cc1	0	0	0	?	0	0
CS(=O)(=O)n1nc(-c2ccc(Cl)cc2)nc1N	0	0	0	?	0	0
COc1cccc(C(=O)O/N=C/c2ccc(Sc3ccc(C)cc3)nc2)c1	0	7.08µM	0	?	0	0
Cc1cccc(NC(=S)NCc2ccc3c(c2)OCO3)c1C	0	0	0	0	5µM	13µM
O=C(O)c1cccc(CN2C(=O)S/C(=C/c3cccc([N+](=O)[O-])c3)C2=O)c1	0	0	0	0	5.62µM	7.08µM
Cc1cc2ccccc2n1CCNC(=O)c1ccccc1	0	0	0	?	4.5µM	2.5µM
CC(C)n1c(=S)[nH]c2ccccc2c1=O	0	0	0	0	?	4µM
CN(C)CCN(C(=O)c1cccs1)c1nc2cc3c(cc2s1)OCCO3	0	11.2µM	0	?	0	0
O=C(Nc1ccc2nc3n(c(=O)c2c1)CCCC3)c1cccnc1Cl	-	0	0	-	-	-
Cc1cc(Cl)ccc1NC(=S)N1CCN(Cc2ccccc2)CC1	0	0	0	0	11.2µM	12.6µM
Cc1ccc(S(=O)(=O)N2CCOCC2)cc1C(=O)NC(=S)N1CC(C)CC(C)C1 (configuration not stated)	0	0	0	?	1.6µM	5µM
CCCOc1ccc(CNC(=O)Cc2cccs2)cc1	?	7.9µM	0	?	0	?
Cc1ccc(-c2noc(CN(C)C(=O)c3ccc(Br)o3)n2)cc1	0	0	0	0	-	-
Cc1ccc2ncnc(NCCC(=O)O)c2c1	0	0	0	0	0	0
CCOc1ccc(NC(=S)Nc2cccc3ccccc23)cc1	?	0	0	?	7.9µM	8.9µM
FC(F)(F)c1ccc(-c2nnc(-c3cccnc3)o2)cc1	0	0	0	?	?	0
CCOC(=O)/C(C#N)=C/Nc1ccccc1OC	?	2.2µM	0	?	0	0
COC(=O)CC1Oc2ccccc2N(Cc2ccc(C)cc2)C1=O (configuration not stated)	0	0	0	?	0	0
Cc1ccc2c(=O)c3ccccc3n(CCCN)c2c1C	-	-	-	-	11µM!	16µM!
CN(C)S(=O)(=O)N1CCC(Oc2ccc(C(=O)NC3Cc4ccccc4C3)cc2)CC1	?	0	0	0	?	?
Cc1ccc(N=Nc2ccc(O)cc2)c(Br)c1	0	?	0	?	2.82µM	?
CCOc1ccc(/C=C2\SC(=S)N(CCCC(=O)NCCCN3CCOCC3)C2=O)cc1	0	0	0	0	0.4µM	0.89µM
O=C(NCC(=O)N(c1cccc(F)c1)C(C(=O)NC1CCCC1)c1ccncc1)c1cccs1 (configuration not stated)	0	0	0	0	0	0
O=C(NN=Cc1ccc2c(c1)CCC2)c1ccccc1[N+](=O)[O-]	-	0	-	-	-	-

Bioassay records deposited in PubChem by National Center for Advancing Translational Sciences (NCATS).
